Cdc25B block = inhibitors of Cdc25B phosphatase catalytic domain, primary screen, biochemical, OMFP fluorescence | recombinant Cdc25B, OMFP fluorescence Ex485/Em525 | inhibition, %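 (compounds tested at 10 µM final in the well)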 | 65,000 tested, 0.1% active | AID 368, 2006; in the data active = inhibition above about 50%
Target sequence (P30305 whole entry, looked up, the tested form may be a part): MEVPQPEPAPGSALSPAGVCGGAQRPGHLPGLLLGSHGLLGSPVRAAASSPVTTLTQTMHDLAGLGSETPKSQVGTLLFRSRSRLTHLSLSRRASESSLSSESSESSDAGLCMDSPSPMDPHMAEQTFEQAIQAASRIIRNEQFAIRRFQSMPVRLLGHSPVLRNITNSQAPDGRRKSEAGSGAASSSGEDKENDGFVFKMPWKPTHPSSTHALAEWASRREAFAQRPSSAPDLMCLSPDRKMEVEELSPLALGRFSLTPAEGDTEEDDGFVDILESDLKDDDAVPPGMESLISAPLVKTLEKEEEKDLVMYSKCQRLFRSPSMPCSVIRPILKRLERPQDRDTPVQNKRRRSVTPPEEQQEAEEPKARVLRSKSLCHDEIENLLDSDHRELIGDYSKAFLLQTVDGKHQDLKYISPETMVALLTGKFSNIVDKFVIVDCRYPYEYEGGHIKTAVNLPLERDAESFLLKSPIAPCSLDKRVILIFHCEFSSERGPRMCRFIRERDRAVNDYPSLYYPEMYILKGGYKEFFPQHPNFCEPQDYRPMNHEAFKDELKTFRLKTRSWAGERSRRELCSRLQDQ
Hsp90 inh = tumor Hsp90 inhibitors, primary screen, cell lysate, fluorescence polarization, NCI-N417 lysate; 64,000 tested, 0.35% active; inhibition, % at 30 µM; AID 429, 2006; Heat shock protein HSP 90-alpha (Homo sapiens), P07900; Cy3B-geldanamycin FP displacement;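 active = inhibition above 50%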;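 note: 0% = tracer plus lysate wells and 100% = tracer alone without lysate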
Abs 340nm = compound light absorbance at 340 nm, profiling panel, artefact control, biochemical, MLSMR library, data from PS, PMK, MK assays; AID 708, 2007; 65,000 tested, under 10 active; fold change at 10 µM; compound absorbance at 340 nm, fold over control;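 active = at 10 µM dose, initial 340 nm absorbance at least 2 fold that of control wells; inactive = change under 2 fold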;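 note: initial absorbance extrapolated from kinetic A340 decline of NADH oxidation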
Fluor 339 460 = intrinsic fluorescence of library compounds, ex339/em460 – biochemical, MLSMR library, data from DPM-DC assay, artefact control, profiling panel; compound autofluorescence, ex339/em460 nm, NADH buffer; active compounds read high; 1 = no-compound wells, NADH background; fluorescence fold increase at 10 µM; 65,000 tested, 5.5% active;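 active = at 10 µM, mean starting fluorescence two-fold or more over control wells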;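 note: signal is the first read of a kinetic run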
NADH enzymes = inhibitors of PK/LDH coupling enzymes, profiling panel, artefact control, biochemical, MLSMR library; AID 774, 2007; IC50, µM (highest dose often 10 µM), inactives show at the highest dose inhibition; 65,000 tested, 0.02% active; coupled PK/LDH NADH assays, four targets;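 active = single-dose screening hits from any of four coupled enzyme assays that gave an IC50 when retested across doses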;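 note: the DPM-DC format reads NADH fluorescence rather than 340 nm absorbance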
DUSP1 inh = MKP-1 phosphatase inhibitors, primary screen, biochemical, in vitro | AID 374, 2006 | recombinant MKP-1, OMFP hydrolysis fluorescence | inhibition, %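 (compounds tested at a single concentration somewhere between 10 and 100 µM)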 | 65,000 tested, 0.15% active | Dual specificity protein phosphatase 1 (Homo sapiens), P28562;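 active = inhibition above about 50%, limit read from the data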;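 note: 0% = DMSO max control wells and 100% = wells with enzyme stopped by NaOH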
* hit, by the source's call; / = no result given. Most compounds without a hit are left out; they make up all but 5.7% or so of the library.

SMILES	Cdc25B block	Hsp90 inh	Abs 340nm	Fluor 339 460	NADH enzymes	DUSP1 inh
NC(N)=NC(=O)c1nc(Cl)c(N)nc1N	3.7	0.2	1.03	2.04*	8.0%	-3.5
CSc1ccc(/C=N/n2nnnc2N)cc1	4.5	1.3	1.22	5.02*	10.0%	-2.2
COc1cccc(NC2=NC3(CCCCC3)N=C(N)N2)c1	-8.5	-2.9	1.06	1.09	1.0%	1.7
CCOC(=O)c1cnn2c(C(F)(F)F)cc(-c3cn(C)nc3C)nc12	-18.6	-2.3	1.18	3.73*	11.0%	0.7
COc1ccc(N(CC(=O)N2CCCC(C)C2)S(=O)(=O)c2c(C)nn(C)c2C)cc1 (configuration not stated)	-7.2	-3.3	1.01	1.07	4.0%	10.0
CCNc1cc2n(c(=O)n1)CCc1cc(OC)c(OC)cc1-2	4.3	20.6	1.17	2.69*	6.0%	-9.7
CCOC(=O)N1CCC2(CC1)CC(=O)c1cc(O)ccc1O2	-6.4	-2.4	1	1.16	4.0%	4.1
CCOC(=O)c1ccc(CSc2ncn[nH]2)o1	3.9	-6.2	1.01	1.1	4.0%	-15.9
CC(OC(=O)c1ccccc1NCc1ccco1)C(=O)Nc1ncc(Cl)cc1Cl (configuration not stated)	-10.3	/	1.12	2.23*	2.0%	11.3
COc1ccc2cc3cc(C(=O)NCCN4CCN(Cc5ccccc5)CC4)oc3nc2c1	3.9	1.5	1.11	5.16*	8.0%	2.6
CCOc1ccc(-n2cnnn2)cc1S(=O)(=O)Nc1c(C)cccc1C	4.7	-5.6	1.02	1.11	3.0%	16.2
CCN(CC)CCCNc1oc(-c2ccc(OC)c(OC)c2)nc1C#N	-19.5	-2.8	1.07	3.91*	15.0%	-15.0
O=C(CN1C(=O)CCC1=O)Nc1nc(-c2ccccn2)cs1	-10.0	-3.8	1.02	1.09	3.0%	-1.3
COc1cc2c(C(=O)NCc3ccccn3)cn(C)c(=O)c2cc1OC	-4.1	/	1.02	1.14	2.0%	4.0
O=c1c2[nH]c3ccccc3c2ncn1CCN1CCOCC1	-1.0	-4.6	1.03	1.15	7.0%	-10.1
COc1ccc2[nH]c(=O)c(CN(CC3CCCO3)C(=O)Nc3ccccc3OC)cc2c1 (configuration not stated)	2.9	0.2	1.06	2.45*	14.0%	26.7
O=C(Nc1ccccn1)c1ccc2ccccc2n1	69.8*	-2.7	1	1.04	6.0%	-1.2
CCOc1nc(-c2ccc(OC)cc2)ccc1-c1noc(-c2ccncc2)n1	5.6	-2.9	1.08	2.96*	5.0%	-16.6
Clc1ccc2c(c1)C1OCCC1C(c1ccco1)N2 (configuration not stated)	-0.8	0.2	1.1	3.74*	9.0%	17.9
COc1cc(OC)cc(-n2nc(C(=O)NCCCN3CCOCC3)c3ccccc3c2=O)c1	75.7*	-1.3	1.03	1.16	0.0%	-2.9
O=C(O)CCCCCNC(=O)CCn1cnc2ccccc2c1=O	-14.6	-3.5	1.01	1.1	1.0%	11.6
CCOC(=O)N1CCC(NC(=O)c2ccc3c(c2)sc2nc(-c4ccc(OC)cc4)cn23)CC1	9.6	1.4	1.02	3.55*	7.0%	28.3
COC(=O)c1sc2nc3c(cc2c1N)COC(C)(C)C3	-12.9	/	1.07	1.53	9.0%	15.2
CC(C)N1C(=O)CCC1C(=O)NCCc1ccccc1 (configuration not stated)	-8.3	-4.7	1	1.04	6.0%	7.5
CCOC(=O)C1=C(C)NC(=O)NC1c1c(O)ccc2ccccc12 (configuration not stated)	2.4	-2.7	1.05	1.09	4.0%	9.2
SMILES	Cdc25B block	Hsp90 inh	Abs 340nm	Fluor 339 460	NADH enzymes	DUSP1 inh
COc1ccccc1Oc1c(C)oc2c(CN3CCN(C)CC3)c(O)ccc2c1=O	0.4	1.9	1.09	3.81*	7.0%	25.9
N#Cc1nc(-c2ccc(OCc3ccc(Cl)cc3)cc2)oc1N1CCOCC1	2.4	5.2	1.05	1.85	7.0%	-16.7
COc1ccccc1Oc1coc2cc(O)ccc2c1=O	-7.5	2.8	1.09	4.76*	9.0%	-6.3
CCc1cc(=O)oc2cc(OC(C)=O)cc(OC(C)=O)c12	-12.2	5.7	1	2.41*	2.0%	-13.5
CC(NC(=O)Nc1ccc(O)cc1)(C(F)(F)F)C(F)(F)F	-33.5	0.0	1.02	1.09	1.0%	-15.1
Cc1nc2nc(-c3cccnc3)nn2c(C)c1Cl	1.8	-3.0	1	1.01	2.0%	-8.0
CC(=O)Oc1ccc(NC(=O)CSc2ccccc2)cc1	-6.0	-0.7	1.06	1.11	3.0%	4.8
CCn1c(COc2ccc(C)cc2)nnc1SCC(=O)Nc1ccc2c(c1)OCCO2	-31.1	-0.9	1.01	2.02*	3.0%	24.3
Cc1ccc(C(O)c2nc3ccccc3n2C(C)C)cc1 (configuration not stated)	-13.2	-2.0	0.99	1.01	3.0%	9.5
Cc1nn(CCC(=O)O)c2nc(-c3cccnc3)cc(C(F)(F)F)c12	5.5	-0.6	1.09	4.93*	5.0%	9.8
CCN(C(=O)COc1cc(=O)n(C)c2ccccc12)c1cccc(Cl)c1	-8.0	-0.8	1	1.06	5.0%	29.5
O=C(Nc1ccc2oc(=O)ccc2c1)c1ccco1	-3.8	-2.3	1.05	2.84*	12.0%	-13.9
CCOC(=O)c1cc2c(=O)n3cccc(C)c3nc2n(Cc2ccco2)c1=NC(=O)c1cccnc1	-2.4	-12.9	0.99	2.17*	8.0%	8.3
O=c1c2cc(Cl)ccc2oc2nc3n(c(=O)c12)CCCS3	1.1	-1.8	1.13	2.6*	11.0%	11.3
COc1ccc(Cl)cc1N1C(=O)C2CCCN2C1c1ccc(F)cc1 (configuration not stated)	-7.4	-1.7	1.03	1.12	4.0%	3.0
O=C(Nc1cccc(NC(=O)c2ccc(Br)o2)n1)c1ccc(Br)o1	-0.6	-4.8	1.13	1.37	10.0%	21.9
COC(=O)c1nc(-c2ccccc2)oc1N(C)C	-34.6	-1.5	1.1	3.83*	5.0%	-2.1
